The campaign covered roughly 5,500 compounds. About 2,000 (36%) were called active. Inconclusive results (about 18%) are left out. Rule as the data show it: active = normalized growth mostly below about 0.91 (no sharp cut-off); inconclusive = no clear call, values can overlap the other calls; inactive = mostly above about 0.92. The list shows a part of the results.
Experiment: chemical genetic growth profiling, strain panel (AID 1159580);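 also: tested at 20 µM; growth read once vehicle control cultures reached saturation at 30 °C; 1 = growth at the plate median or of vehicle wells; lower values mean less growth of the strain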
Conditions: growth OD
[1] = S. cerevisiae deletion strains, locus YAL013W, strain DEP1, active compounds read low
[2] = S. cerevisiae deletion strains, locus YBR229C, strain ROT2, active compounds read low
[3] = S. cerevisiae deletion strains, locus YCL061C, strain MRC1, active compounds read low
[4] = S. cerevisiae deletion strains, locus YDL101C, strain DUN1, active compounds read low
[5] = S. cerevisiae deletion strains, locus YDR150W, strain NUM1, active compounds read low
[6] = S. cerevisiae deletion strains, locus YEL061C, strain CIN8, active compounds read low
[7] = S. cerevisiae deletion strains, locus YGR078C, strain PAC10, active compounds read low
[8] = S. cerevisiae deletion strains, locus YGR229C, strain SMI1, active compounds read low
[9] = S. cerevisiae deletion strains, locus YHR030C, strain SLT2, active compounds read low
[10] = S. cerevisiae deletion strains, locus YHR087W, strain rtc3, active compounds read low
[11] = S. cerevisiae deletion strains, locus YJL187C, strain SWE1, active compounds read low
[12] = S. cerevisiae deletion strains, locus YJR043C, strain POL32, active compounds read low
[13] = S. cerevisiae deletion strains, locus YJR075W, strain HOC1, active compounds read low
[14] = S. cerevisiae deletion strains, locus YKL190W, strain CNB1, active compounds read low
[15] = S. cerevisiae deletion strains, locus YLR039C, strain RIC1, active compounds read low
[16] = S. cerevisiae deletion strains, locus YLR058C, strain SHM2 (second series), active compounds read low
[17] = S. cerevisiae deletion strains, locus YLR085C, strain ARP6, active compounds read low
[18] = S. cerevisiae deletion strains, locus YLR262C, strain YPT6, active compounds read low
[19] = S. cerevisiae deletion strains, locus YML094W, strain GIM5, active compounds read low
[20] = S. cerevisiae deletion strains, locus YMR219W, strain ESC1, active compounds read low
[21] = S. cerevisiae deletion strains, locus YMR263W, strain SAP30, active compounds read low
[22] = S. cerevisiae deletion strains, locus YMR307W, strain GAS1, active compounds read low
[23] = S. cerevisiae deletion strains, locus YNL153C, strain GIM3, active compounds read low
[24] = S. cerevisiae deletion strains, locus YNL298W, strain CLA4 (second series), active compounds read low
[25] = S. cerevisiae deletion strains, locus YNL322C, strain KRE1, active compounds read low
[26] = S. cerevisiae deletion strains, locus YNR030W, strain Alg12, active compounds read low
[27] = S. cerevisiae deletion strains, locus YPL055C, strain LGE1, active compounds read low
[28] = S. cerevisiae deletion strains, locus YPL241C, strain CIN2, active compounds read low
[29] = S. cerevisiae deletion strains, locus YPR135W, strain CTF4, active compounds read low

Measured: normalized growth

O=C1CCC(=O)N1CNc1ccccc1OC(F)(F)F
inactive: [1] 0.968 | [2] 0.994 | [3] 1.01 | [4] 0.963 | S. cerevisiae deletion strains, locus YDL134C, strain PPH21, active compounds read low 0.999 | [5] 1.02 | [6] 0.984 | [7] 0.996 | [8] 0.998 | [9] 1.04 | [10] 0.989 | [11] 1 | [12] 1 | [13] 0.997 | [14] 0.999 | [15] 0.991 | [16] 0.992 | [17] 1.02 | [18] 1.05 | [19] 1.02 | [20] 0.993 | [21] 1.03 | [22] 1.2 | S. cerevisiae deletion strains, locus YNL128W, strain TEP1, active compounds read low 0.993 | [23] 1.01 | [24] 0.971 | [25] 0.983 | [26] 1 | [27] 1.07 | [28] 1.02 | [29] 0.92

Cc1cccc(NCN2C(=O)CCC2=O)n1
active: [15] 0.643 | [18] 0.572
inactive: [1] 0.968 | [2] 0.996 | [4] 0.956 | [5] 0.959 | [6] 0.982 | [7] 0.965 | [9] 0.821 | [10] 1.06 | [12] 0.972 | [13] 0.987 | [16] 0.97 | [17] 0.95 | [19] 0.932 | [20] 0.992 | [21] 1.01 | [22] 1.22 | [23] 0.98 | [24] 0.938 | [25] 0.983 | [26] 0.977 | [27] 1 | [28] 0.96 | [29] 0.978

Cc1cccc(N2C(=O)C3C4C=CC(C4)C3C2=O)n1 (stereo unspecified)
inactive: [1] 0.994 | [2] 0.993 | [3] 0.985 | [4] 0.989 | [5] 0.987 | [6] 0.987 | [7] 1.01 | [9] 0.999 | [10] 0.971 | [11] 0.995 | [12] 1.01 | [13] 0.989 | [14] 0.991 | [15] 0.977 | [16] 0.992 | [17] 0.987 | [18] 0.998 | [19] 0.983 | [20] 0.992 | [21] 0.987 | [23] 1 | [24] 1.01 | [25] 1.01 | [26] 1 | [27] 0.991 | [28] 1.01 | [29] 1.03 | S. cerevisiae strains, strain wild type, active compounds read low 0.999

CC1=CC(C)(C)NC(=S)N1
inactive: [1] 1.01 | [2] 1.01 | [4] 1 | [5] 0.981 | [6] 1.01 | [7] 1 | [8] 1.02 | [9] 1.06 | [10] 1 | [12] 1 | [13] 1.01 | [14] 1.01 | [15] 1.01 | [16] 1 | [17] 0.984 | [18] 1.05 | [19] 0.996 | [20] 1 | [21] 1.02 | [23] 0.997 | [24] 1 | [25] 1.01 | [26] 1.01 | [27] 0.984 | [28] 1.03 | [29] 1.06

Oc1ccc(-n2nnnc2SCc2ccc(OC(F)(F)F)cc2)cc1
inactive: S. cerevisiae deletion strains, locus YAR019C, strain CDC15, active compounds read low 0.974 | S. cerevisiae deletion strains, locus YBL105C, strain PKC1, active compounds read low 0.971 | S. cerevisiae deletion strains, locus YBR135W, strain CKS1, active compounds read low 0.979 | S. cerevisiae deletion strains, locus YBR136W, strain MEC1, active compounds read low 0.975 | S. cerevisiae deletion strains, locus YBR160W, strain CDC28, active compounds read low 0.971 | S. cerevisiae deletion strains, locus YDL017W, strain CDC7, active compounds read low 0.982 | S. cerevisiae deletion strains, locus YDL028C, strain MPS1, active compounds read low 0.979 | [4] 0.988 | S. cerevisiae deletion strains, locus YDL108W, strain KIN28, active compounds read low 0.972 | S. cerevisiae deletion strains, locus YDL132W, strain cdc53, active compounds read low 0.984 | S. cerevisiae deletion strains, locus YDL214C, strain PRR2, active compounds read low 0.815 | S. cerevisiae deletion strains, locus YDR052C, strain DBF4, active compounds read low 0.984 | S. cerevisiae deletion strains, locus YDR054C, strain cdc34, active compounds read low 0.968 | S. cerevisiae deletion strains, locus YDR226W, strain ADK1, active compounds read low 0.98 | S. cerevisiae deletion strains, locus YDR477W, strain SNF1, active compounds read low 0.783 | S. cerevisiae deletion strains, locus YER123W, strain YCK3, active compounds read low 0.651 | S. cerevisiae deletion strains, locus YER133W, strain GLC7, active compounds read low 0.767 | S. cerevisiae deletion strains, locus YFL009W, strain cdc4, active compounds read low 0.975 | S. cerevisiae deletion strains, locus YFL029C, strain CAK1, active compounds read low 0.97 | S. cerevisiae deletion strains, locus YFR003C, strain YPI1, active compounds read low 0.98 | S. cerevisiae deletion strains, locus YFR019W, strain FAB1, active compounds read low 0.794 | S. cerevisiae deletion strains, locus YFR028C, strain CDC14, active compounds read low 0.97 | S. cerevisiae deletion strains, locus YGR040W, strain KSS1, active compounds read low 0.747 | S. cerevisiae deletion strains, locus YGR092W, strain DBF2, active compounds read low 0.663 | S. cerevisiae deletion strains, locus YHR079C, strain IRE1, active compounds read low 0.563 | S. cerevisiae deletion strains, locus YHR082C, strain KSP1, active compounds read low 0.617 | S. cerevisiae deletion strains, locus YHR205W, strain SCH9, active compounds read low 0.867 | S. cerevisiae deletion strains, locus YIL147C, strain SLN1, active compounds read low 0.984 | S. cerevisiae deletion strains, locus YJL095W, strain BCK1, active compounds read low 0.597 | S. cerevisiae deletion strains, locus YJL128C, strain PBS2, active compounds read low 0.932 | S. cerevisiae deletion strains, locus YJL157C, strain FAR1, active compounds read low 0.832 | S. cerevisiae deletion strains, locus YJR016C, strain ILV3, active compounds read low 0.977 | S. cerevisiae deletion strains, locus YJR066W, strain TOR1 (second series), active compounds read low 0.738 | S. cerevisiae deletion strains, locus YJR066W, strain TOR1, active compounds read low 0.647 | S. cerevisiae deletion strains, locus YKL067W, strain YNK1, active compounds read low 0.794 | S. cerevisiae deletion strains, locus YKL193C, strain SDS22, active compounds read low 0.978 | S. cerevisiae deletion strains, locus YKL203C, strain TOR2, active compounds read low 0.803 | S. cerevisiae deletion strains, locus YLR133W, strain CKI1, active compounds read low 0.835 | S. cerevisiae deletion strains, locus YLR403W, strain SFP1, active compounds read low 0.828 | S. cerevisiae deletion strains, locus YML070W, strain DAK1, active compounds read low 0.703 | S. cerevisiae deletion strains, locus YMR001C, strain CDC5, active compounds read low 0.97 | S. cerevisiae deletion strains, locus YMR205C, strain PFK2 (second series), active compounds read low 0.782 | S. cerevisiae deletion strains, locus YMR277W, strain FCP1, active compounds read low 0.981 | S. cerevisiae deletion strains, locus YNL006W, strain LST8, active compounds read low 0.981 | S. cerevisiae deletion strains, locus YNL020C, strain ARK1, active compounds read low 0.805 | S. cerevisiae deletion strains, locus YNL161W, strain CBK1, active compounds read low 0.976 | S. cerevisiae deletion strains, locus YNL183C, strain NPR1, active compounds read low 0.635 | S. cerevisiae deletion strains, locus YNL207W, strain RIO2, active compounds read low 0.97 | S. cerevisiae deletion strains, locus YNL222W, strain SSU72, active compounds read low 0.966 | S. cerevisiae deletion strains, locus YNL307C, strain MCK1 (second series), active compounds read low 0.791 | S. cerevisiae deletion strains, locus YOL078W, strain AVO1, active compounds read low 0.978 | S. cerevisiae deletion strains, locus YOL136C, strain PFK27, active compounds read low 0.75 | S. cerevisiae deletion strains, locus YOR061W, strain CKA2, active compounds read low 0.772 | S. cerevisiae deletion strains, locus YOR119C, strain RIO1, active compounds read low 0.806 | S. cerevisiae deletion strains, locus YOR329C, strain SCD5, active compounds read low 0.986 | S. cerevisiae deletion strains, locus YPL031C, strain PHO85, active compounds read low 0.725 | S. cerevisiae deletion strains, locus YPL209C, strain IPL1, active compounds read low 0.977 | S. cerevisiae deletion strains, locus YPR025C, strain CCL1, active compounds read low 0.975 | S. cerevisiae deletion strains, locus YPR106W, strain ISR1, active compounds read low 0.971 | S. cerevisiae deletion strains, locus YPR111W, strain DBF20, active compounds read low 0.967 | S. cerevisiae deletion strains, strain NNK1, active compounds read low 0.979 | S. cerevisiae deletion strains, strain TSCII, active compounds read low 0.983
active: S. cerevisiae deletion strains, locus YGR052W, strain FMP48, active compounds read low 0.577 | [9] 0.554 | S. cerevisiae deletion strains, locus YKL048C, strain ELM1, active compounds read low 0.635 | S. cerevisiae deletion strains, locus YKL101W, strain HSL1, active compounds read low 0.716 | S. cerevisiae deletion strains, locus YLR113W, strain HOG1, active compounds read low 0.523 | S. cerevisiae deletion strains, locus YOR231W, strain MKK1, active compounds read low 0.509 | S. cerevisiae deletion strains, locus YPL153C, strain RAD53, active compounds read low 0.599 | S. cerevisiae deletion strains, locus YPL204W, strain HRR25, active compounds read low 0.622 | S. cerevisiae deletion strains, locus YPL256C, strain CLN2, active compounds read low 0.467

Reference: PubChem BioAssay AID1159580 (chemical genetic matrix, 2015)
